# Screens from PubChem BioAssay.
# VACV mCherry inh = qHTS for Stage-Specific Inhibitors of Vaccinia Orthopoxvirus: mCherry Reporter Primary qHTS | AID 720579, 2013 | Vaccinia virus mCherry reporter infection, fluorescence | Potency, µM (doses to about 36.5 µM), without a hit: top-dose activity change, negative = inhibition, actives largely listed as inhibitors | actives 0.63% (n = 310,000); calls by dose curve; tested in A549 cells; further: potency means the concentration at half of the fitted maximal effect; nearly all actives have a fitted effect of over 35% in size
# FMDV antiviral = High Throughput Screening for Foot and Mouth Disease Virus Antivirals | FMDV antiviral cell-based qHTS | Potency, µM (top dose mostly 57.9 µM), for inactives: top-dose activity change, negative = inhibition, hits mostly inhibitors | actives 1.2% (n = 410,000); calls by dose curve; tested in HEK293T cells; further: read-out not given here; potency means the concentration at half of the fitted maximal effect; nearly all actives have a fitted effect of over 45% in size
# HCMV inh = qHTS Assay for inhibitors of the human cytomegalovirus (HCMV); actives 4.5% (n = 410,000); activity change, negative = inhibition, % at 57.5 µM; HFF cells, HCMV-luciferase reporter, 72 h; hits give low values; in the data active means activity change below about -60%; inconclusive means no clear call, values can overlap the other calls; inactive means above about -39%
#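 Compounds were evaluated in HFFs infected with an HCMV luciferase reporter virus (MOI 1 PFU/cell). Luciferase in lysates collected 72 h post infection served as the replication measure.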
# Vaccinia Venus = qHTS for Stage-Specific Inhibitors of Vaccinia Orthopoxvirus: Venus Reporter Primary qHTS; Vaccinia virus Venus reporter expression, fluorescence; Potency, µM (series often up to 36.5 µM), inactives show top-dose activity change, negative = inhibition, hits mostly inhibitors; actives 0.46% (n = 330,000); AID 720580, 2013; calls by dose curve; tested in A549 cells; further: potency means the concentration at half of the fitted maximal effect; nearly all actives have a fitted effect of over 30% in size
# Marburg entry inh = qHTS for inhibitors of binding or entry into cells for Marburg Virus; Marburg virus pseudotyped entry inhibition, cell reporter; Potency, µM (titrated, usually from 37.8 µM), without a hit: at the highest dose activity change, negative = inhibition, actives largely listed as inhibitors; actives 1.8% (n = 300,000); calls by dose curve; tested in HEK293 cells; further: potency means the concentration at half of the fitted maximal effect
# LASV entry inh = qHTS for Inhibitors of binding or entry into cells for Lassa Virus; Potency, µM (highest dose often 37.9 µM), for inactives: at the top dose activity change, negative = inhibition, usual class: inhibitors; actives 1.2% (n = 300,000); Lassa virus pseudotype entry inhibition, cell reporter; calls by dose curve; tested in HEK293 cells; further: potency means the concentration at half of the fitted maximal effect; nearly all actives have a fitted effect of over 50% in size
# * hit, by the source's call; i = inactive; ? = inconclusive; . = not tested or not shown; + = active, no number; ! = repeats disagree; [ ] = another dose, or the depositor's remark. Rows were chosen to be rich in hits. Some 6.5% of all compounds tested hit in one or more screens of this group. On the % scale 0 is the no-effect control and ±100 the full control effect.
SMILES,VACV mCherry inh,FMDV antiviral,HCMV inh,Vaccinia Venus,Marburg entry inh,LASV entry inh
COC1=C[C@H](C(=O)NC2CCN(Cc3ccccc3)CC2)[C@@]2(C)Cc3ccccc3[C@@H]2CC1=O,.,.,.,.,-18.2%[14.2 µM],.
O=C(Nc1cccc2c1CCCC2)c1ccc(Cl)c([N+](=O)[O-])c1,2.8%,25.1µM*,-26.0,4.3%,-6.5%,0.4%
C=C1C(=O)OC2C1CCC(C)C1C=CC(=O)C12C (configuration not stated),11.2µM*,?,-96.8*,?,11.2µM*,?
COc1ccc(NC(=O)CC2CCCC2)cc1S(=O)(=O)N1CCCCC1,-6.0%,-21.5%,-39.9,-24.6%,-0.5%,10µM*
CC1CCCN(c2cccc3c2S(=O)(=O)N([C@H](C)c2ccccc2)C[C@@H](COCc2ccccc2)O3)C1 (some centres not stated),.,.,-82.0*,.,.,.
CCCCn1c(-c2csc3c2CCCC3)n[nH]c1=S,.,-7.0%,44.2,.,2.5%,-0.1%
CC(C)c1ccc(NC(=O)CN2C=NS(=O)(=O)c3ccccc32)cc1,-13.7%,-10.2%,7.2,-10.0%,.,-4.0%[46.1 µM]
COc1ccc(NC(=S)N2CCN(S(=O)(=O)c3ccc(C)cc3)CC2)cc1,-10.4%,53.0%,-60.6*,-10.6%,8.6%,5.1%
Cc1c(C)n(CCCN(C)C)c2ncnc(NC3CCCCC3)c12,-26.4%,-7.4%,11.8,?,10µM*,?
COc1ccc(C2=Nc3ccccc3N(C(=O)c3ccc4ncccc4c3)C2C(=O)NC(C)(C)C)cc1 (configuration not stated),-6.6%,10.6%,199.0,-10.0%,.,.
COc1cnc(-c2ccccn2)nc1Oc1cccc(Cl)c1,-20.8%,-17.7%,-28.4,-26.1%,?,-4.1%
O=C(C1CC1)N1CC(=O)N2[C@@H](CO)[C@H](c3ccc(Br)cc3)[C@@H]2C1,.,.,-16.9,.,.,.
Cc1ccc(CNC(=O)Cn2cc(S(=O)(=O)Cc3cccc(Cl)c3)c3ccccc32)cc1,?,0.5%,0.0,-22.0%,.,-7.8%[46.1 µM]
COc1cccc(C=C2SC(=S)N(Cc3ccco3)C2=O)c1OC,.,.,-34.3,.,.,.
O=C(COc1ccc(Br)cc1)Nc1ccc([N+](=O)[O-])cn1,.,7.9%,-31.1,-10.5%,12.3%,3.8%
CN1C(=O)C(CC(=O)NCCc2ccccc2)N(NC(=O)c2ccc(Cl)cc2)C1=S (configuration not stated),.,-9.5%,-74.3*,.,.,.
CCc1ccc(CN2CCC(n3nccc3NC(=O)c3ccccc3Cl)CC2)cc1,-27.0%,31.6µM*,-9.5,-23.2%,?,?
CCOc1ccc(C(=O)c2cn(CC(=O)Nc3ccc(Cl)cc3)c3cc4c(cc3c2=O)OCCO4)cc1,-28.6%,?,-7.6,-22.9%,18.2%[46.1 µM],-7.9%[46.1 µM]
CC1OC(O[C@H]2C[C@@H](O)[C@]3(CO)[C@H]4[C@H](O)C[C@]5(C)[C@@H](C6=CC(=O)OC6)CC[C@]5(O)[C@@H]4CC[C@]3(O)C2)C(O)C(O)C1O (some centres not stated),?,.,.,0.0035µM*,.,.
COc1cccc(-n2c(=O)c3c(C)c(C)sc3n(CC(=O)Nc3ccccc3OC)c2=O)c1,0.4%,-9.3%,-2.0,-6.1%,?,27.1%[46.1 µM]
O=C(CCn1cnc2onc(-c3ccc(F)cc3)c2c1=O)Nc1ccc(F)c(Cl)c1,-26.7%,-29.6%,-67.3*,-25.2%,.,21.8%[46.1 µM]
O=C(NCCCCCCNC(=O)OCc1ccccc1)OCc1ccccc1,-2.2%,-13.6%,-8.8,-5.1%,?,6.5%
COc1ccccc1NC(=O)c1cnc(SCC(=O)N2CCCc3ccccc32)n(C)c1=O,-10.2%,-5.3%,14.4,-13.3%,.,-2.2%[46.1 µM]
COc1cccc(C(=O)OCC(=O)c2ccc(S(=O)(=O)N3CCCCC3)cc2)c1OC,-18.2%,?,-99.6*,-14.8%,?,1.3%
Cc1cccc(C)c1NC(=O)c1nc(S(=O)(=O)Cc2ccccc2F)ncc1Cl,i,.,.,-9.9%,.,.
SMILES,VACV mCherry inh,FMDV antiviral,HCMV inh,Vaccinia Venus,Marburg entry inh,LASV entry inh
CCCCCCCCSc1nnc(/N=C/N(C)C)s1,-23.9%[7.34 µM],-8.3%,6.0,-15.5%[7.34 µM],-11.9%[46.1 µM],-5.5%
Cc1ccc2c(c1)c1c(n2CC(O)CNC(CO)(CO)CO)CCCC1 (configuration not stated),i,-19.1%,.,-11.3%,.,.
C/C(=N\NC(=O)c1cc2ccccc2cc1O)c1ccc2c(c1)OCO2,i,-28.3%,12.6,-4.9%,6.2%,5.8%
CCN(CC)S(=O)(=O)c1ccc(N/N=C/c2ccc(O)cc2O)nc1,3.98µM*,-29.2%,-101.0*,?,3.26µM*,2.31µM*
CCCCC(=O)Nc1ccc(C(=O)OCc2cc(=O)n3ccsc3n2)cc1,-20.8%,-1.9%,26.9,-8.2%,.,-17.0%[46.1 µM]
COc1cc(C(=O)O/N=C2/C=CC(=O)C(C)=C2C)cc(OC)c1OC,.,?,-105.2*,0.3%,0.1%[46.1 µM],-3.3%
COc1ccc(/C(O)=C2\C(=O)C(=O)N(CCN3CCOCC3)[C@H]2c2cccnc2)cc1OC,.,.,.,.,1.5%,.
CC(=O)c1cccc(-c2ccc3c(c2)C(C)(Cc2ccccc2C#N)C(=O)N3)c1 (configuration not stated),-12.0%,-10.4%,-65.7*,-22.4%,.,.
O=[N+]([O-])c1ccc(-c2cnc(SCc3ccccc3Cl)[nH]2)cc1,.,?,19.6,?,-13.0%,-4.1%
CCOc1ccccc1CNC(=O)c1cc2n(n1)CCCN(Cc1ccc(C)cc1)C2=O,-16.5%,-15.9%,-15.4,-17.1%,.,-29.8%[46.1 µM]
CCCCN(CC)CCOc1cccc2ccccc12,?,39.8µM*,.,?,.,.
CCc1ccccc1NC(=O)c1ccc2c(c1)CCCN2S(C)(=O)=O,-9.7%,21.7%,26.6,-6.1%,1.9%[46.1 µM],-13.8%[46.1 µM]
O=C(/C=C/c1ccc(Cl)cc1Cl)Nc1cccc(S(=O)(=O)NC2=NCCC2)c1,.,-36.0%,58.3,.,13µM*,14.6µM*
COc1ccc(-c2nc(C)c(CCNC(=O)C(=O)Nc3ccccc3F)s2)cc1,?,-29.4%,9.1,?,.,10.3%[46.1 µM]
COc1ccc(/C=N/NC(=S)Nc2ccccc2)cc1COc1ccc(F)cc1F,i,8.6%,-9.3,-18.4%,?,1.64µM*
Cc1cc(=O)oc2c(CN3CCN(C)CC3)c(O)c(Cl)cc12,-21.3%[1.46 µM],20.9%,-102.0*,-11.6%,15.7%,6.2%
Cc1ccc(NC(=O)CSc2nc3ccccc3c(=O)n2CCCN2CCCCC2)cc1C,.,-19.2%,7.1,.,?,20.6µM*
COC(=O)C1=C(C(=O)OC)[C@@H]2N(CC=C(C)C)c3ccccc3[C@@]23CCC(=O)N(CCc2ccccn2)C3=N1,.,.,.,.,12.0%[14.2 µM],.
Cc1nn2c(=O)cc(COC(=O)c3ccc(NC(=O)COc4ccccc4F)cc3)nc2s1,-10.0%,10µM*,3.6,-23.0%,.,1.6%[46.1 µM]
